# This is one part of a sample in which hits are shown more often than they occur.
# Tgondii IFNg: T. gondii growth inhibition with IFN-gamma, primary screen, cell-based | activity change, negative = inhibition, % (concentration not given with the values) | Toxoplasma gondii growth in IFN-gamma-treated host cells; stronger effect = lower value | actives 3.8% (n = 69,000); in the data active = activity change below about -70%, passing the limit was not always enough;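 note: host cells are HeLa cells infected with Toxoplasma gondii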
# Starred values were filed as active, the others as inactive; i = inactive; ! = not active in a repeat.
SMILES,Tgondii IFNg
COc1ccc2c(c1OC)C(=O)OC2[C@H]1c2c(cc3c(c2OC)OCO3)CCN1C (some centres undefined),24
COCCN1C2COCC1CN(S(=O)(=O)c1cn(C)cn1)C2,1
O=c1cc(CN2CCN(c3cccc(Cl)c3)CC2)c2cc(O)c(-c3ccccc3)cc2o1,33
Cn1cnc2cc3c(Nc4cccc(Br)c4)ncnc3cc21,1
O=C(c1cscn1)N1CC[C@H]2[C@H]1CCN2Cc1ccc(F)cc1,-15
C=CCn1c(=O)c2cnc(Nc3ccc(N4CCN(C)CC4)cc3)nc2n1-c1cccc(C(C)(C)O)n1,-71*
CSc1ncccc1C(=O)N1Cc2cnc(CC(C)C)nc2C1,7
c1ccc(CCNc2nnns2)cc1,-97*
CNC(=O)C1CC2CN(C(=O)Nc3cccc(Cl)c3)CC1O2 (centres undefined),-8
CNC(=O)c1ccc(-c2ccnc3c2ccn3C)o1,61
O=C(c1ccccc1Br)N1CCC2(CC1)Nc1ccccc1-n1cccc12,17
Cn1cc(CN2CCCC23CCN(CC(C)(C)O)CC3)cn1,-43
CN(C)CCOc1ccc(/C(=C(/CCCl)c2ccccc2)c2ccccc2)cc1,-88*
FC(F)(F)c1ccncc1-c1ncc(-c2cccc(Cl)c2)o1,-95*
CCc1[nH]c(=O)c(C(=O)Nc2ccc(C)c(S(=O)(=O)N3CCOCC3)c2)cc1C,-30
O=C(CC(=O)c1ccccc1O)c1ccc(F)cc1,-109*
O=C(Nc1ccccc1)OCC(CN1CCCCC1)OC(=O)Nc1ccccc1 (centres undefined),-4
Cc1ccc(-c2nnc(-c3nc(NCc4cccc(C)c4)c4ccccc4n3)o2)cc1,24
Nc1nonc1-c1nnnn1CC(=O)Nc1cccc2ccccc12,-2
COc1ccc(-c2[nH]c3ncccc3c2CN2CCC(O)(c3ccccc3C)CC2)cc1,-98*
O=C(Cn1ncc2c(N3CCCCCC3)ncnc21)NC1CCCCC1,91
CCOC(=O)c1ccc(NC(=O)NCC(c2cccnc2)c2c[nH]c3ccccc23)cc1 (centres undefined),50
Cc1nc(C)n(CCCNC(=O)c2cccc(CC3CCNCC3)c2)n1,8
O=C(c1ccnnc1)N1CCc2ncnc(-c3ccccc3)c2CC1,-5
CO[C@H]1CN(C)C(=O)c2ccc(NC(=O)c3cccc(F)c3)cc2OC[C@@H](C)NC[C@@H]1C,47
SMILES,Tgondii IFNg
Cc1cc(CNC(=O)CCCn2nc(C)cc2C)c2[nH]c3c(c2c1)CCCC3,121
CC(C)CCNC(=O)Cn1ncc2c(N3CCC(C)CC3)ncnc21,131
COc1ccc(-c2nnc(-c3nc(NCc4cccc(OC)c4)c4ccccc4n3)o2)cc1,-39
c1cnc(NCc2n[nH]c3c2CCN(CC2CC2)C3)nc1,5
Cc1nc(-c2ccc(F)cc2)nc2c1CCN(C(=O)C1CCOC1)CC2 (centres undefined),-3
CN(Cc1cnc(-c2ccccn2)nc1)Cc1cccc2ncccc12,0
CC1Cc2cc(CN(C)C(=O)Cn3c(=O)oc4ccc(Cl)cc43)ccc2O1 (centres undefined),-92*
O=C(NCC(O)c1ccccc1)c1ccc(NC(=O)C2CCC2)cc1 (centres undefined),7
CCc1nccn1CC(C)C(=O)N1CCN(C(=O)c2cccc(F)c2)CC1 (centres undefined),-33
COCCN1CCOCC2(CCCN(C(=O)c3ccc(-n4cccc4)cc3)C2)C1 (centres undefined),-4
Cc1ccccc1-n1cc(-c2c(-c3ccccc3)ncn2Cc2ncn[nH]2)cn1,5
O=C(NCCc1c[nH]c2ccccc12)c1cc2occc2c(Nc2ccc(F)cc2)n1,-85*
C[C@]12CC[C@@H]3c4ccc(O)cc4CC[C@H]3[C@@H]1CC[C@@H]2O,-84*
COc1ccccc1CNc1nc(-c2nnc(-c3cccc(Cl)c3)o2)nc2ccccc12,-62
Cc1oc(-c2ccc(C(=O)NC(C)Cc3ccco3)cc2)nc1CN1CCc2ccccc21 (centres undefined),-62
COc1ccc(-c2nc(C)c(CCNS(=O)(=O)c3ccc(Oc4ccccc4)cc3)s2)cc1OC,-97*
FC(F)(F)c1oc(-c2ccccc2Cl)cc1-c1nc(-c2cccs2)no1,-4
CCOc1ccccc1-c1nnc(NC(=O)c2ccc3c(c2)ncn3C)s1,-4
CCc1nc(OCC(=O)Nc2cc(Cl)ccc2Cl)c2ccccc2n1,-38
COc1ccc(C(Nc2ccc(C)cc2)C(=O)NC2CCCCC2)cc1 (centres undefined),58
CN(C)CCCN1c2ccccc2Sc2ccc(Cl)cc21,-81*!
O=C(NC(=S)N1CCOCC1)c1ccccc1,24
CC(C)c1ccc(S(=O)(=O)N2CCC3(CC2)Nc2ccccc2-n2cccc23)cc1,-36
Cc1cc(C)n(Cc2nc(-c3ccc(NC(=O)c4c(F)cccc4F)cc3)oc2C)n1,15
COc1ccc(C(=O)N(c2ccc(F)cc2)C2(C(=O)NCc3ccccc3)CCN(C(C)=O)CC2)cc1,-5
SMILES,Tgondii IFNg
Cc1cc(=O)n2[nH]c(C(=O)N3CCN(c4ccccc4)CC3)nc2n1,10
CC12CCC3c4ccc(O)cc4C=CC3C1CCC2=O (centres undefined),-88*
CCc1ccc(NC(=O)N2CCC3(CC2)NC(=O)c2cc(C)ccc2N3C)cc1,95
COC(=O)c1c(NCc2ccccc2)c2cccc(Cl)c2[nH]c1=O,-55
CCOC(=O)c1nc(NCCOC)c2ccccc2n1,104
C[C@@H]1C[C@@H]2CN(S(=O)(=O)c3cccnc3)C[C@@H]2O1,12
CCc1nc(N)c(C#N)c(-c2ccccc2)c1C,12
CC(C)Oc1cncc(C(=O)N2CCN(C)CC2)c1,6
OCc1cc(-c2ccc(-c3ccn[nH]3)cc2)ccn1,58
COc1ccc(CNc2nc(-c3nnc(-c4cccc(C)c4)o3)nc3ccccc23)cc1,109
Cc1nc(-c2cc(S(=O)(=O)N3CCC(C)CC3)c(C)s2)sc1C,16
CCn1cc(-c2ccnc3[nH]c(-c4cccc(CN(C)C)c4)cc23)c(-c2ccc(NC(=O)N(C)C)cc2)n1,-82*
O=C(NC1CC1)C1CN(Cc2ccc(-c3ccccn3)cc2)CCN1 (centres undefined),-5
COc1cccc(Cn2cnc3c4cc(F)ccc4n(Cc4ccc(N5CCCC5=O)cc4)c3c2=O)c1,-51
CCN(CC)Cc1cnc2c(C(=O)Nc3ccc4c(c3)OCCO4)cnn2c1,-17
CC1CCCCN1S(=O)(=O)c1ccc(NC(=O)Cn2cnc3ccccc3c2=O)cc1 (centres undefined),-44
C[C@@H]1CN([C@H](C)CO)C(=O)Cc2cc(NC(=O)C3CCCCC3)ccc2O[C@H]1CN(C)Cc1ccc(Cl)c(Cl)c1,-72*
O=C1CCc2cc(S(=O)(=O)Nc3cccc4c3CCCC4)cc3c2N1CC3,-114*
COCC(=O)Nc1cccc(-c2cc(F)ccc2C)c1,40
O=C(CN1C(=O)CCc2cc(Br)ccc21)N1CCN(c2ccccc2)CC1,-43
Cc1cc(Cl)ccc1NC(=O)Cn1ncc2c(N3CCN(c4ccccn4)CC3)ncnc21,64

# Assay outcomes as filed in PubChem.
